Test results: PubChem BioAssay AID1159580 (chemical genetic matrix, 2015)
Hit rate of the full screen: of about 5,500 compounds, about 2,000 (36%) were called active. About 18% were inconclusive and are not listed. Rule as the data show it: active = normalized growth mostly below about 0.91 (no sharp cut-off); inconclusive = no clear call, values can overlap the other calls; inactive = mostly above about 0.92. Some of the results follow.

Test: chemical genetic growth profiling, strain panel (AID 1159580);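 also: tested at 20 µM; growth read once vehicle control cultures reached saturation at 30 °C; 1 = growth at the plate median or of vehicle wells; lower values mean less growth of the strain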
Settings: S. cerevisiae deletion strains, growth OD

Measured: normalized growth

CC(=O)O[C@H]1[C@@H]2[C@@H](OC(=O)Cc3ccccc3)[C@@H](C)C[C@]2(OC(C)=O)C(=O)/C(C)=C/[C@H]2[C@H](CC[C@@]13CO3)C2(C)C
active: locus YNL071W, strain lat1, active compounds read low 0.914
inactive: locus YAL021C, strain ccr4, active compounds read low 0.975 | locus YAL026C, strain drs2, active compounds read low 0.985 | locus YAL030W, strain snc1, active compounds read low 0.986 | locus YBL061C, strain skt5, active compounds read low 0.984 | locus YBR009C, strain hhf1, active compounds read low 1 | locus YBR023C, strain chs3, active compounds read low 0.982 | locus YBR171W, strain sec66, active compounds read low 0.976 | locus YBR231C, strain swc5, active compounds read low 0.988 | locus YBR279W, strain paf1, active compounds read low 0.983 | locus YCL011C, strain gbp2, active compounds read low 0.979 | locus YCL016C, strain dcc1, active compounds read low 0.989 | locus YCL061C, strain MRC1, active compounds read low 0.992 | locus YCL069W, strain vba3, active compounds read low 0.991 | locus YCR088W, strain abp1, active compounds read low 0.992 | locus YDL005C, strain med2, active compounds read low 0.976 | locus YDL040C, strain nat1, active compounds read low 0.978 | locus YDR001C, strain nth1, active compounds read low 0.985 | locus YDR069C, strain doa4, active compounds read low 0.98 | locus YDR137W, strain rgp1, active compounds read low 0.85 | locus YDR159W, strain sac3, active compounds read low 0.977 | locus YDR195W, strain ref2 1.01 | locus YDR297W, strain sur2, active compounds read low 0.97 | locus YDR334W, strain swr1, active compounds read low 0.934 | locus YDR335W, strain msn5, active compounds read low 0.978 | locus YDR392W, strain spt3, active compounds read low 0.84 | locus YEL003W, strain gim4, active compounds read low 0.981 | locus YEL037C, strain rad23, active compounds read low 0.987 | locus YEL061C, strain CIN8 (second series), active compounds read low 0.984 | locus YER015W, strain faa2, active compounds read low 0.989 | locus YER016W, strain bim1, active compounds read low 0.979 | locus YER111C, strain swi4, active compounds read low 0.992 | locus YER155C, strain BEM2 (second series), active compounds read low 0.984 | locus YFR010W, strain ubp6, active compounds read low 0.977 | locus YGL167C, strain pmr1, active compounds read low 0.97 | locus YGL173C, strain kem1, active compounds read low 0.958 | locus YGL227W, strain vid30, active compounds read low 0.99 | locus YGL240W, strain doc1, active compounds read low 0.99 | locus YGL253W, strain hxk2, active compounds read low 0.974 | locus YHR013C, strain ard1, active compounds read low 0.926 | locus YHR027C, strain rpn1, active compounds read low 0.983 | locus YHR030C, strain SLT2, active compounds read low 0.988 | locus YHR079C, strain IRE1, active compounds read low 0.981 | locus YHR142W, strain chs7, active compounds read low 0.958 | locus YJL092W, strain hpr5, active compounds read low 0.97 | locus YJL095W, strain BCK1 (second series), active compounds read low 0.977 | locus YJL095W, strain BCK1, active compounds read low 0.989 | locus YJL115W, strain asf1, active compounds read low 0.969 | locus YJL129C, strain trk1, active compounds read low 0.941 | locus YJL154C, strain vps35, active compounds read low 0.993 | locus YJL164C, strain tpk1, active compounds read low 0.982 | locus YJL166W, strain qcr8, active compounds read low 0.981 | locus YJL187C, strain SWE1, active compounds read low 0.988 | locus YJR066W, strain TOR1, active compounds read low 0.963 | locus YKL160W, strain elf1, active compounds read low 0.972 | locus YKR026C, strain gcn3, active compounds read low 0.982 | locus YKR091W, strain srl3, active compounds read low 0.985 | locus YLL001W, strain dnm1, active compounds read low 0.98 | locus YLL026W, active compounds read low 0.98 | locus YLL041C, strain sdh2, active compounds read low 0.97 | locus YLR027C, strain aat2, active compounds read low 0.975 | locus YLR113W, strain HOG1, active compounds read low 0.966 | locus YLR221C, strain rsa3, active compounds read low 0.975 | locus YLR258W, strain gsy2, active compounds read low 0.986 | locus YLR262C, strain YPT6 (second series), active compounds read low 0.878 | locus YLR320W, strain mms22, active compounds read low 0.971 | locus YLR342W, strain FKS1, active compounds read low 0.966 | locus YLR357W, strain rsc2, active compounds read low 1.03 | locus YLR370C, strain arc18, active compounds read low 0.987 | locus YLR384C, strain iki3, active compounds read low 0.983 | locus YML120C, strain ndi1, active compounds read low 0.967 | locus YMR058W, strain fet3, active compounds read low 0.98 | locus YMR125W, strain sto1, active compounds read low 1 | locus YMR129W, active compounds read low 0.989 | locus YMR205C, strain PFK2, active compounds read low 0.984 | locus YMR231W, strain pep5, active compounds read low 0.993 | locus YNL183C, strain NPR1, active compounds read low 0.909 | locus YNL209W, strain ssb2, active compounds read low 0.989 | locus YNL248C, strain rpa49, active compounds read low 0.98 | locus YNL322C, strain KRE1 (second series), active compounds read low 0.981 | locus YNR049C, strain mso1, active compounds read low 0.978 | locus YOR001W, strain rrp6, active compounds read low 0.955 | locus YOR070C, strain gyp1, active compounds read low 0.985 | locus YOR080W, strain dia2, active compounds read low 0.974 | locus YOR083W, strain WHI5, active compounds read low 0.972 | locus YOR106W, strain vam3, active compounds read low 0.951 | locus YOR231W, strain MKK1, active compounds read low 0.961 | locus YOR265W, strain rbl2, active compounds read low 0.983 | locus YOR270C, strain vph1, active compounds read low 0.815 | locus YOR290C, strain snf2, active compounds read low 0.929 | locus YPL051W, strain arl3, active compounds read low 0.958 | locus YPL078C, strain atp4, active compounds read low 0.978 | locus YPL106C, strain sse1, active compounds read low 1 | locus YPL240C, strain hsp82, active compounds read low 0.966 | locus YPL256C, strain CLN2, active compounds read low 0.967

C[C@@H]1O[C@@H](O[C@H]2C[C@@H](O)[C@]3(CO)[C@H]4[C@H](O)C[C@]5(C)[C@@H](C6=CC(=O)OC6)CC[C@]5(O)[C@@H]4CC[C@]3(O)C2)[C@H](O)[C@H](O)[C@H]1O
inactive: locus YAL040C, strain CLN3, active compounds read low 0.989 | locus YCL061C, strain MRC1 (second series), active compounds read low 0.996 | locus YDR150W, strain NUM1, active compounds read low 1 | locus YDR363W, strain ESC2, active compounds read low 0.984 | locus YER002W, strain NOP16, active compounds read low 1.02 | locus YGR078C, strain PAC10, active compounds read low 0.985 | locus YGR229C, strain SMI1, active compounds read low 0.993 | locus YJR075W, strain HOC1, active compounds read low 0.997 | locus YMR263W, strain SAP30, active compounds read low 0.996 | locus YMR307W, strain GAS1, active compounds read low 0.995 | locus YNL175C, strain NOP13, active compounds read low 1.02 | locus YNL197C, strain WHI3, active compounds read low 1.03 | locus YNL224C, strain SQS1, active compounds read low 0.988 | locus YOR083W, strain WHI5 (second series), active compounds read low 1
